This passage reports AC50 results from PubChem BioAssay AID463208 (Broad Institute, 2010).

Molecules are shown by their SMILES. Values without a mark were called inactive. Calls of active or inactive are those of the source.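 The calls were made as follows: active = AC50 at most tenfold above the top tested concentration; inconclusive = flat fit with 30 to 70% activity, or a poor fit; inactive = AC50 over tenfold above the top dose.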

This assay is described as follows: yeast HDAC inhibitors, dose response, mechanism study for Sdo1 growth activator project, cell lysate, fluorescence, yeast nuclear extract (AID 463208). Particulars: yeast nuclear extract HDAC activity, fluorogenic substrate.
Take `CSCC[C@H](NC(=O)OC(C)(C)C)c1nnc(SCC(N)=O)o1`: the AC50 was > 50 µM.

In the case of `Cc1c(/C=N/NC(=O)c2cccc(F)c2)cnn1C`, the AC50 was > 50 µM.

As for `CCOc1cccc(C(=O)NC(=S)NCc2cccnc2)c1`, the AC50 was > 50 µM.

Turning to `CCOC(=O)/C=C1\SCC(=O)N1CC(=O)NC12CC3CC(CC(C3)C1)C2`, the AC50 is > 50 µM.

Take `COc1ccc(-c2nc3ccccc3o2)cc1NC(=O)c1ccc(Br)o1`: the AC50 is > 50 µM.

With `COc1ccc(-c2nc3ccccc3s2)cc1NC(=O)c1ccc(Br)o1`, the AC50 is > 50 µM.

Take `O=C(CSc1nc(-c2cccs2)cc(C(F)(F)F)n1)NCc1ccco1`: the AC50 is > 50 µM.

Take `CCSc1nnc([C@H](CCSC)NC(=O)OC(C)(C)C)o1`: the AC50 is > 50 µM.

As to `O=C(Nc1cccc(Cl)c1)c1ccc(NCC2CCCO2)c([N+](=O)[O-])c1` (stereo not drawn), the AC50 is > 50 µM.

As for `CCN(CC)CCCNC(=O)C1CCNCC1`, the AC50 is > 50 µM.

As to `COc1ccc(-c2c(C)sc(NC(=O)c3ccnn3C)c2C#N)cc1`, the AC50 was > 50 µM.

For `CC(/C=C/C(=O)NO)=C\[C@@H](C)C(=O)c1ccc(N(C)C)cc1`, the AC50 was < 0.00075 µM (active).

Regarding `CC(=O)N(c1ccccc1)C1C(=O)C(=O)c2ccccc2C1=O` (stereo not drawn), the AC50 was > 50 µM.

With `CCOC(=O)/C=C1\SCC(=O)N1CC(=O)NC1CCCCC1`, the AC50 was > 50 µM.

With `Cc1ccc2c(CC(=O)NNC(=O)c3ccccc3)coc2c1`, the AC50 is > 50 µM.

`Cn1c(=O)[nH]c(=O)c2c1nc(Sc1nc3ccccc3[nH]1)n2Cc1ccccc1`: the AC50 is > 50 µM.

For `Cc1ccc(Cn2c(Sc3nccc(C)n3)nc3c2c(=O)[nH]c(=O)n3C)cc1`, the AC50 is > 50 µM.

With `O=C(Nc1ccccc1)c1ccc(NCC2CCCO2)c([N+](=O)[O-])c1` (stereo not drawn), the AC50 is > 50 µM.

On to `CC(=O)N(C1=C(Cl)C(=O)c2ccccc2C1=O)C1CCCCC1`, for which the AC50 was > 50 µM.

For the compound `Cc1nn(-c2ccccc2)c(C)c1NC(=O)c1cccs1`, the AC50 was > 50 µM.

`CC(C)C(C(=O)Nc1cccnc1)N1C(=O)c2ccccc2C1=O` (stereo not drawn): the AC50 is > 50 µM.

As for `O=C(CCSc1nc(-c2ccco2)cc(C(F)(F)F)n1)NCCc1cccs1`, the AC50 is > 50 µM.

As for `CCOc1ccc(C(=O)NC(=S)NCc2cccnc2)cc1`, the AC50 is > 50 µM.
